Reference: the supplement of paper PMC10849652
About 7,900 targets were measured; listed, in parts, are those with a hit and a random draw of the rest. About 0.6% of all pairs of compound and target were hits.

What was measured:
Experiment in all cases: log2 fold change, soluble protein after heating vs DMSO (PISA); higher = thermal stabilisation; K562 cells, 10 uM, 30 min; active = over 0.2 and 3.5 SD of the protein, either way, in both replicates (recomputed)
[1] = compound: C1=CC=C(C=C1)[C@H](COC2=CC3=C(C=C2)NC(=O)N3)NC(=O)C4=CC=CN(C4=O)CC5=CC(=C(C=C5)F)F
How it was run: (§1)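 Thermal stability values are relative to control samples and come from duplicates. They are expressed as log2 fold changes. For measurement, K562 cells (2×10^6 cells/mL) received 10 μM compound for 30 min, and aliquots were heated for 3 min over 48°C-58°C, pooled, and extracted at 4°C in PBS with 0.5% NP-40. Soluble protein, the supernatant after 21,000xg for 90 min, was quantified by TMTpro 16plex LC-MS/MS with equalised channel sums.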

[2] = compound: CC1=C(SC2=C1C(=N[C@H](C3=NN=C(N32)C)CC(=O)N)C4=CC=C(C=C4)Cl)C
How it was run: as §1

[3] = compound: CC1=C2C(=CC=C1)N=C(N(C2=O)C3=CC=CC=C3C)CN4C=NC5=C(N=CN=C54)N
How it was run: as §1

[4] = compound: Cc1sc2c(c1C)C(c1ccc(Cl)cc1)=N[C@@H](CC(=O)OC(C)(C)C)c1nnc(C)n1-2
How it was run: as §1

[5] = compound: c1ccc([C@@H]2C[C@H]2NC2CCNCC2)cc1
How it was run: as §1

Measured: log2 fold change

CUTA isoform 2 (UniProt O60888)
UniProt O60888, sequence (O60888 whole entry, looked up): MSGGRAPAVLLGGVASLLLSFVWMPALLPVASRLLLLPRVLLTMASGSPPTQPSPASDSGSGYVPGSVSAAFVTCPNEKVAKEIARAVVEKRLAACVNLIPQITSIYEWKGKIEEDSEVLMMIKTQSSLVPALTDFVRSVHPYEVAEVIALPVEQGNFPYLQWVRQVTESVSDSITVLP
inactive: [1] 0.099 | [2] 0.116 | [3] -0.289 | [4] -0.123 | [5] 0.015

FAM177A1 isoform 2 (UniProt Q8N128)
UniProt Q8N128, sequence (Q8N128 whole entry, looked up): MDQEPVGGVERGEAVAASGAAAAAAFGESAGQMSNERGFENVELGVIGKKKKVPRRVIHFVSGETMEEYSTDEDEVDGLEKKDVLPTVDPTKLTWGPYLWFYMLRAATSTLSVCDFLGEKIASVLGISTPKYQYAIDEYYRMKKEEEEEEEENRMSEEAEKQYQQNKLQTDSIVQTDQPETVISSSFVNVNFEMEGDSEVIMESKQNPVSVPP
inactive: [1] -0.073 | [2] 0.047 | [3] 0.17 | [4] -0.002 | [5] 0.028

EMD (UniProt P50402)
UniProt P50402, sequence (P50402 whole entry, looked up): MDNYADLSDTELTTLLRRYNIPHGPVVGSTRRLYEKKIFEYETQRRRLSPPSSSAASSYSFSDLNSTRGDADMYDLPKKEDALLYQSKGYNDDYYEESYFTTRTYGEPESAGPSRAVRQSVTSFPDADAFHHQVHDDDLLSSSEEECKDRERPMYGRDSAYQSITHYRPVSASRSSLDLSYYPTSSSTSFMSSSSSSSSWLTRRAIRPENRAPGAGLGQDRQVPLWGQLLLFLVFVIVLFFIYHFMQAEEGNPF
inactive: [1] 0.016 | [2] 0.022 | [3] 0.059 | [4] 0.058 | [5] 0.031

DAXX (UniProt Q9UER7)
UniProt Q9UER7, sequence (Q9UER7 whole entry, looked up): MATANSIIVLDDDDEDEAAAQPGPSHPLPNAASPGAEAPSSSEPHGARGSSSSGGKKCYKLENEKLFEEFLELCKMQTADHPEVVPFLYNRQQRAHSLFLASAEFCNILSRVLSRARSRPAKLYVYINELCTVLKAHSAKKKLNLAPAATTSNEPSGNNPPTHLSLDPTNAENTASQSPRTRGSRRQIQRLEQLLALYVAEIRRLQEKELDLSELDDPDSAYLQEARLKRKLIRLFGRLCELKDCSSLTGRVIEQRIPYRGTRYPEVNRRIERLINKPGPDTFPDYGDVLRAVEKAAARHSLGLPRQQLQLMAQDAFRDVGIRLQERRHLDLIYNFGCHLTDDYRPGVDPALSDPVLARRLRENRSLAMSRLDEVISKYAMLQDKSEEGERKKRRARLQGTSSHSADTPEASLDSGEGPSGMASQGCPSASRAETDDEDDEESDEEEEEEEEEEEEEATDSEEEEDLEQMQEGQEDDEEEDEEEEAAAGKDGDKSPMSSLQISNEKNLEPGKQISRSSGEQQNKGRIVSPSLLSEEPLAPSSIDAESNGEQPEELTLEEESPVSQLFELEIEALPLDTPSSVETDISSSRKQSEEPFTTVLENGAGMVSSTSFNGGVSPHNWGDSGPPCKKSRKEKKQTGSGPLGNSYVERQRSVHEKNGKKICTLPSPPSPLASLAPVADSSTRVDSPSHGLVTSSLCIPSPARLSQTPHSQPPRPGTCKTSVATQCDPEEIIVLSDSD
inactive: [1] 0.166 | [2] 0.178 | [3] 0.197 | [4] 0.017 | [5] -0.101

DNAAF2 (UniProt Q9NVR5)
UniProt Q9NVR5, sequence (Q9NVR5 whole entry, looked up): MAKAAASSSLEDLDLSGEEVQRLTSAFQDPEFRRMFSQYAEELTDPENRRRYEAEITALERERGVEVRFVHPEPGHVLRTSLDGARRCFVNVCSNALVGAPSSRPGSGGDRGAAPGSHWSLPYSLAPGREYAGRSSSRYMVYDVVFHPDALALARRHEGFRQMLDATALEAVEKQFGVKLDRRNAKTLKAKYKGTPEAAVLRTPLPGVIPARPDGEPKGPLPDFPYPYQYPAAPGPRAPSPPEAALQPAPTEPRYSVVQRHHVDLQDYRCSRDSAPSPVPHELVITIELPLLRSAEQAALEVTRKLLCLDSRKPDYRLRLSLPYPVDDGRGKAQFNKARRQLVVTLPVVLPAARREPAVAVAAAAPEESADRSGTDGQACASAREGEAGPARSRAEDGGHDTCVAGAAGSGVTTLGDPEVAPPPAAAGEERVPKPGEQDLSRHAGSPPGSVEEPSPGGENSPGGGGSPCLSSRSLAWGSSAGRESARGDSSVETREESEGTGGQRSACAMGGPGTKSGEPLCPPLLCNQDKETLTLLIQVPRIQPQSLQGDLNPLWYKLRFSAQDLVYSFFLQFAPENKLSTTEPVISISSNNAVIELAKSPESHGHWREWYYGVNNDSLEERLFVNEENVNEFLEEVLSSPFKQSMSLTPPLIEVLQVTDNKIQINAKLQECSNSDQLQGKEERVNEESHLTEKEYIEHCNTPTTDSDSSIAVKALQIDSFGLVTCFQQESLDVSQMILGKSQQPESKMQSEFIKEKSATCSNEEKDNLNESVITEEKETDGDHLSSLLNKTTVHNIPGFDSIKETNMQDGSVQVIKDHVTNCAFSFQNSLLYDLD
inactive: [1] 0.039 | [2] 0.02 | [3] -0.013 | [4] -0.003 | [5] 0.002

CTU1 (UniProt Q7Z7A3)
UniProt Q7Z7A3, sequence (Q7Z7A3 whole entry, looked up): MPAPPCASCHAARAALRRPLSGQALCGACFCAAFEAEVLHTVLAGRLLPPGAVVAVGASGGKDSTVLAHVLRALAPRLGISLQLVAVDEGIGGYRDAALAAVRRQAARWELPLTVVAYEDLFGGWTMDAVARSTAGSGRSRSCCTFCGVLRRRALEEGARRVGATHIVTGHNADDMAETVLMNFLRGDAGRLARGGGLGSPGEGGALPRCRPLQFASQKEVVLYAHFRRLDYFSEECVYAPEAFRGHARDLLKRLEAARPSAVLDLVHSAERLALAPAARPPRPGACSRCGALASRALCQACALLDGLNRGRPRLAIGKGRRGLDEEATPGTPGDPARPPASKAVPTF
inactive: [1] -0.061 | [2] 0.025 | [3] 0.052 | [4] -0.006 | [5] -0.051

EIF4E isoform 2 (UniProt P06730)
UniProt P06730, sequence (P06730 whole entry, looked up): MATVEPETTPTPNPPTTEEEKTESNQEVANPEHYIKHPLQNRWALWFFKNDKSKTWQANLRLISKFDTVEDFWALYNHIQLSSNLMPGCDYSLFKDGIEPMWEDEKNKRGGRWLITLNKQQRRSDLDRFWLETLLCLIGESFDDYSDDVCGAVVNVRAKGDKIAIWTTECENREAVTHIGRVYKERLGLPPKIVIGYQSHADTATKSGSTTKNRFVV
inactive: [1] 0.029 | [2] -0.026 | [3] -0.002 | [4] -0.144 | [5] 0.009

DNAJC19 (UniProt Q96DA6)
UniProt Q96DA6, sequence (Q96DA6 whole entry, looked up): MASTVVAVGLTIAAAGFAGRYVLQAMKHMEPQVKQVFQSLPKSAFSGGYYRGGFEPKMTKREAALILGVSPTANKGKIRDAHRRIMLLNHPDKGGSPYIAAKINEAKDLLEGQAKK
inactive: [1] 0.025 | [2] 0.021 | [3] 0.05 | [4] 0 | [5] -0.041

DNM2 (UniProt P50570)
UniProt P50570, sequence (P50570 whole entry, looked up): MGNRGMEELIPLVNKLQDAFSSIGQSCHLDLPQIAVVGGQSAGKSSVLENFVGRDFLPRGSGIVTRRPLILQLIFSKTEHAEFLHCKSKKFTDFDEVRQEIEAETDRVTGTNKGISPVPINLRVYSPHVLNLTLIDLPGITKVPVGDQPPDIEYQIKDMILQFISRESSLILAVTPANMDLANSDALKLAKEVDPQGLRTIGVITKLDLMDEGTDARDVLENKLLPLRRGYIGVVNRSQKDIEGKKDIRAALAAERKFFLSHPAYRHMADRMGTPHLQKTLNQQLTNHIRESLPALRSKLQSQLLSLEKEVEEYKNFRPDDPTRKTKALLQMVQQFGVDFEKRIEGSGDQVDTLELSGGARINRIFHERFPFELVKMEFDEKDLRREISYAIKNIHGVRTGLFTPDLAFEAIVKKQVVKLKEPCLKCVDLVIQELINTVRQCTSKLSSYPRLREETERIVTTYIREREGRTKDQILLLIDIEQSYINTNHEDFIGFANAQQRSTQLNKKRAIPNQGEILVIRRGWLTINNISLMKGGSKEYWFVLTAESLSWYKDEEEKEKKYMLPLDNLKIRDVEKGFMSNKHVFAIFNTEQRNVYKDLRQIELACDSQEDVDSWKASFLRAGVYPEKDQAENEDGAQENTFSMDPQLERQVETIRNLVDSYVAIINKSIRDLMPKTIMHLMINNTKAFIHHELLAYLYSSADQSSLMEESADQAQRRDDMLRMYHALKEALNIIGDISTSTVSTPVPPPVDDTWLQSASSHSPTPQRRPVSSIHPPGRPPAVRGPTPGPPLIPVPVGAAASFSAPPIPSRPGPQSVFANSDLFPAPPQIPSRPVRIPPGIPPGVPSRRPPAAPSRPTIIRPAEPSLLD
inactive: [1] -0.023 | [2] 0.044 | [3] 0.078 | [4] -0.027 | [5] -0.036
